# Source: PubChem BioAssay (NCATS)
# Inconclusive results are not listed. Where a call stands in place of a potency, no number is given. Unmarked numbers belong to inactive results. Activity calls are given as the source filed them. Calls follow the shape of the dose curve; as a rule, active = well fitted curve in the direction sought with a large enough effect; inconclusive = small, poorly fitted or top-dose-only effect, or another doubt; inactive = no such curve, though single readings can be large; an effect the other way counts as inactive or inconclusive.
# Columns and labels:
# [1] = biological target: Cytochrome P450 1A2 (Homo sapiens) (UniProt P05177); assay: qHTS for inhibitors of CYPIA2 against the NCATS DSHEA and TCM libraries (AID 1919976)
# Cytochrome P450 1A2 (Homo sapiens), sequence (P05177 whole entry, looked up): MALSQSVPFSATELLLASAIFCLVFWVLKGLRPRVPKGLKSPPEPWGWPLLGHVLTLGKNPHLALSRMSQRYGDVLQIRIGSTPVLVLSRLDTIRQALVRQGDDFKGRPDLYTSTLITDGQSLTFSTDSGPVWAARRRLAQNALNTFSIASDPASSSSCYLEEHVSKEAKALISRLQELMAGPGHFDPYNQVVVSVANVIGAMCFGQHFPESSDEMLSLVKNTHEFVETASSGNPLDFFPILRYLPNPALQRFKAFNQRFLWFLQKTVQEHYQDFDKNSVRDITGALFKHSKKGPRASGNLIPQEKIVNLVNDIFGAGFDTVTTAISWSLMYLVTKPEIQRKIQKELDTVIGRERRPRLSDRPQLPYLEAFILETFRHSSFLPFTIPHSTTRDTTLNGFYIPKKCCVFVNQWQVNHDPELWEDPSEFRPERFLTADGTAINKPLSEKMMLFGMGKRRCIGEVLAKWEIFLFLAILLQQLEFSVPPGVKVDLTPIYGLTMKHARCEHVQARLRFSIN
# How it was run: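 Reaction started with 1x NADPH regeneration solution and run 30-45 min, room temperature, protected from light, after compounds sat 15 min with CYP1A2 and pro-luciferin substrate. P450-Glo detection gave luminescence; furafylline served as control.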
# [2] = qHTS profiling for inhibitors of Plasmodium falciparum proliferation (AID 504749); also: nearly all actives have a fitted effect of over 60% in size; also: potency is read from the fitted curve at half-maximal effect; settings: P. falciparum in erythrocytes, SYBR Green DNA, 72 h
# How it was run: (§1)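 Each compound contacts P. falciparum-infected red blood cells for 72 h at 37 C; lysis buffer (Tris, EDTA, saponin, Triton X, SYBR Green I) is added and fluorescence measured next morning; values normalized to controls.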
# 3D7 = assay: as above; settings: P. falciparum in erythrocytes, SYBR Green DNA, 72 h; series mostly up to 28.7 µM
# How it was run: as §1
# 7G8 = assay: as above; settings: P. falciparum in erythrocytes, SYBR Green DNA, 72 h; series mostly up to 28.7 µM
# How it was run: as §1
# AA1029 = assay: as above; settings: P. falciparum in erythrocytes, SYBR Green DNA, 72 h; series mostly up to 28.7 µM
# How it was run: as §1
# [3] = biological target: Glutathione peroxidase 1 (Homo sapiens) (UniProt P07203); assay: Primary qHTS Assay for Inhibitors of Recombinant Selenoprotein Glutathione Peroxidase 1 (GPX1) (AID 1845191); also: nearly all actives have a fitted effect of over 65% in size
# Glutathione peroxidase 1 (Homo sapiens), sequence (P07203 whole entry, looked up): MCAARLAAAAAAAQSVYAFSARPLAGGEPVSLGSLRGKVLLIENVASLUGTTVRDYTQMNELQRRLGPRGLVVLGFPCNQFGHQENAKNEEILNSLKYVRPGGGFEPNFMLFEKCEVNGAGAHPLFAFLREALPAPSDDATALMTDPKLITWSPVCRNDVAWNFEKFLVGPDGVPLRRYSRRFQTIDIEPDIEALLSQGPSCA
# How it was run: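 GR-coupled readout: NADPH consumption tracked by fluorescence, ex 340/em 450 nm, at t=0 and after 15 min at RT. Final mix 10 nM GPX1, 1 mM GSH, 0.5 mM CHP, 0.5 mM NADPH, 100 nM GR, 0.01% BSA, following 30 min enzyme–compound preincubation.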
# [4] = biological target: Phospholipid hydroperoxide glutathione peroxidase GPX4 (Homo sapiens) (UniProt P36969); assay: Primary qHTS Assay for Inhibitors of Recombinant Selenoprotein Glutathione Peroxidase 4 (GPX4) (AID 1845192); also: nearly all actives have a fitted effect of over 65% in size
# Phospholipid hydroperoxide glutathione peroxidase GPX4 (Homo sapiens), sequence (P36969 whole entry, looked up): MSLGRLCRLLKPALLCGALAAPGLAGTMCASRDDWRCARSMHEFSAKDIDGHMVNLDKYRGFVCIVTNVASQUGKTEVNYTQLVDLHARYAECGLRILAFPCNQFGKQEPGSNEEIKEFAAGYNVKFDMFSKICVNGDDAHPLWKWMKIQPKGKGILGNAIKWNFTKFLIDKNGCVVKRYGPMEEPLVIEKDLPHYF
# How it was run: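 Steps: GPX4 plus compound, 30 min RT; add GR/GSH/NADPH master mix; start with cumene hydroperoxide; read 340/450 nm fluorescence at 0 and 15 min. Finals were 200 nM GPX4, 1 mM GSH, 0.5 mM CHP, 0.5 mM NADPH, 100 nM GR.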
# [5] = at 28.7 µM (top of the series), parasite line A
# [6] = at 28.7 µM (top of the series), parasite line B
# [7] = at 12.8 µM (top of the series), parasite line A
# [8] = at 12.8 µM (top of the series), parasite line B
smiles,measurement,setting,value
NC(=O)NC1NC(=O)NC1=O (centres undefined),outcome,[1],inactive
CC(C)=CCC[C@@](C)(O)[C@H]1CC=C(C)CC1,outcome,[1],inactive
Cc1ccc(C(C)C)c(O)c1,"activity, negative = inhibition",[2]; [5],4.16%
same,"activity, negative = inhibition",[2]; [6],-10.5%
same,Potency,3D7,inactive
same,Potency,7G8,inactive
same,Potency,AA1029,inactive
O=C(c1ccccc1)C(O)c1ccccc1 (centres undefined),Potency,[3],inactive
same,Potency,[4],inactive
same,"activity, negative = inhibition",[2]; [6],-14.9%
same,Potency,3D7,inactive
same,Potency,7G8,inactive
same,Potency,AA1029,inactive
CC[N+](C)(CC)CCOC(=O)C1c2ccccc2Oc2ccccc21,Potency,[3],inactive
same,Potency,[4],inactive
same,"activity, negative = inhibition",[2]; [5],-12.5%
same,"activity, negative = inhibition",[2]; [6],-20.9%
same,Potency,3D7,inactive
same,Potency,7G8,inactive
same,Potency,AA1029,inactive
Cc1cc(C)c(NC(=O)CN(CC(=O)O)CC(=O)O)c(C)c1Br,Potency,[3],inactive
same,Potency,[4],inactive
same,Potency,3D7,inactive
same,Potency,7G8,inactive
Cc1c(NC(=O)c2cccnc2)c(=O)n(-c2ccccc2)n1C,Potency,[3],inactive
same,Potency,[4],inactive
same,"activity, negative = inhibition",[2]; [7],17.3%
same,"activity, negative = inhibition",[2]; [8],5.39%
same,Potency,3D7,inactive
same,Potency,AA1029,inactive
O=C(O)c1ccc(OCCCOc2ccc(C(=O)O)cc2)cc1,Potency,[3],inactive
same,Potency,[4],inactive
same,"activity, negative = inhibition",[2]; [5],0.28%
same,"activity, negative = inhibition",[2]; [6],9.9%
same,Potency,3D7,inactive
same,Potency,7G8,inactive
same,Potency,AA1029,inactive
CCOc1ccc(C(=O)OCCN(CC)CC)cc1,Potency,[3],inactive
same,Potency,[4],inactive
same,"activity, negative = inhibition",[2]; [5],11.5%
same,"activity, negative = inhibition",[2]; [6],3.64%
same,Potency,3D7,inactive
same,Potency,7G8,inactive
same,Potency,AA1029,inactive
Nc1ccc(S(=O)(=O)c2ccc(N)cc2)cc1,Potency,[3],inactive
same,Potency,[4],inactive
same,"activity, negative = inhibition",[2]; [5],2.8%
same,"activity, negative = inhibition",[2]; [6],7.07%
same,Potency,3D7,inactive
same,Potency,AA1029,inactive
CC(CSC(=O)c1ccccc1)C(=O)N1C[C@@H](Sc2ccccc2)C[C@H]1C(=O)O (some centres undefined),Potency,[3],inactive
same,"activity, negative = inhibition",[2]; [5],13%
same,"activity, negative = inhibition",[2]; [6],2.24%
same,Potency,3D7,inactive
same,Potency,7G8,inactive
same,Potency,AA1029,inactive
NCC1CCC(C(=O)Oc2ccc(CCC(=O)O)cc2)CC1 (centres undefined),Potency,[3],inactive
same,Potency,[4],inactive
same,"activity, negative = inhibition",[2]; [5],-0.969%
same,"activity, negative = inhibition",[2]; [6],4.31%
same,Potency,3D7,inactive
same,Potency,7G8,inactive
same,Potency,AA1029,inactive
Nc1ccc(C(=O)Oc2ccccc2)c(O)c1,Potency,[3],inactive
same,Potency,[4],inactive
same,"activity, negative = inhibition",[2]; [5],-10.9%
same,"activity, negative = inhibition",[2]; [6],5.45%
same,Potency,3D7,inactive
same,Potency,7G8,inactive
same,Potency,AA1029,inactive
CC(=O)Oc1cccc(O)c1,Potency,[3],inactive
same,Potency,[4],inactive
same,"activity, negative = inhibition",[2]; [5],4.48%
same,"activity, negative = inhibition",[2]; [6],12.6%
same,Potency,3D7,inactive
same,Potency,AA1029,inactive
Cc1[nH]c(C)c(Cl)c(=O)c1Cl,Potency,[3],inactive
same,Potency,[4],inactive
same,Potency,7G8,11.2 µM (active)
same,Potency,AA1029,inactive
NC(N)=NCCN1CCCCCCC1,outcome,[3],inactive [at 0.4 µM]
same,outcome,[4],inactive [at 0.409 µM]
same,"activity, negative = inhibition",[2]; [7],4.56%
same,"activity, negative = inhibition",[2]; [8],10.2%
same,Potency,3D7,inactive
same,Potency,7G8,inactive
same,Potency,AA1029,inactive
C[C@H]1COc2c(C3(N)CC3)c(F)cc3c(=O)c(C(=O)O)cn1c23,Potency,[3],inactive
same,Potency,[4],inactive
same,"activity, negative = inhibition",[2]; [5],-1.84%
same,"activity, negative = inhibition",[2]; [6],-23.2%
same,Potency,7G8,inactive
same,Potency,AA1029,inactive
Cc1ccccc1N=Nc1ccc(N=Nc2c(O)ccc3ccccc23)c(C)c1,Potency,[3],inactive
same,Potency,[4],inactive
same,"activity, negative = inhibition",[2]; [5],3.72%
same,"activity, negative = inhibition",[2]; [6],9.83%
same,Potency,3D7,inactive
same,Potency,7G8,inactive
same,Potency,AA1029,inactive
OCc1ccc(Cl)cc1Cl,Potency,[3],inactive
same,Potency,[4],inactive
same,"activity, negative = inhibition",[2]; [5],-3.83%
same,"activity, negative = inhibition",[2]; [6],-17.4%
same,Potency,3D7,inactive
same,Potency,7G8,inactive
same,Potency,AA1029,inactive
NC(=O)CCCCC1CCSS1 (centres undefined),Potency,[3],inactive
same,Potency,[4],inactive
same,"activity, negative = inhibition",[2]; [5],-3.84%
same,"activity, negative = inhibition",[2]; [6],-4.11%
same,Potency,3D7,inactive
same,Potency,AA1029,inactive
CC(=O)NS(=O)(=O)c1ccc(N)cc1,Potency,[3],inactive
same,Potency,[4],inactive
same,"activity, negative = inhibition",[2]; [5],6.18%
same,"activity, negative = inhibition",[2]; [6],10.5%
same,Potency,3D7,inactive
same,Potency,7G8,inactive
same,Potency,AA1029,inactive
O=C1C(c2[nH]c3ccccc3c2O)=Nc2ccccc21,Potency,[3],inactive
same,Potency,[4],inactive
same,Potency,AA1029,inactive
Cc1cc(OI)c(C(C)C)cc1-c1cc(C(C)C)c(OI)cc1C,Potency,[3],inactive
same,Potency,[4],inactive
same,Potency,7G8,7.94 µM (active)
CC(=O)Oc1cccc(C)c1,Potency,[3],inactive
same,Potency,[4],inactive
same,"activity, negative = inhibition",[2]; [5],4.88%
same,"activity, negative = inhibition",[2]; [6],-6.23%
same,Potency,3D7,inactive
same,Potency,7G8,inactive
same,Potency,AA1029,inactive
CN(C/C=C/C#CC(C)(C)C)Cc1cccc2ccccc12,Potency,[3],inactive
same,Potency,[4],inactive
same,"activity, negative = inhibition",[2]; [5],-1.32%
same,"activity, negative = inhibition",[2]; [6],-6.19%
same,Potency,3D7,inactive
same,Potency,AA1029,inactive
